PubChem BioAssay AID1159580 (chemical genetic matrix, 2015)
Values joined by “and” are separate entries in the source; they are usually repeats but may differ in a detail not shown here. Equal values may be shown once. Screen size: about 5,500 compounds; about 2,000 (36%) were called active. Not shown: some 18% with an inconclusive outcome. No stated cut-off is given here; in the data, active means normalized growth mostly below about 0.91 (no sharp cut-off); inconclusive means no clear call, values can overlap the other calls; inactive means mostly above about 0.92. The list shows a part of the results.

Assay: chemical genetic growth profiling, strain panel (AID 1159580);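 further: tested at 20 µM; growth read once vehicle control cultures reached saturation at 30 °C; 1 = growth at the plate median or of vehicle wells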
Details: S. cerevisiae deletion strains, growth OD

Measured: normalized growth

Cc1ccc(C)c(OCCCC(C)(C)C(=O)O)c1
active: locus YCL029C, strain bik1, stronger effect = lower value 0.894 | locus YDL035C, strain GPR1, stronger effect = lower value 0.845 | locus YDL185W, strain tfp1, stronger effect = lower value 0.309 | locus YDR101C, strain arx1, stronger effect = lower value 0.872 | locus YDR137W, strain rgp1, stronger effect = lower value 0.699 | locus YDR162C, strain NBP2, stronger effect = lower value 0.832 | locus YDR318W, strain mcm21, stronger effect = lower value 0.866 | locus YDR388W, stronger effect = lower value 0.874 | locus YDR392W, strain spt3, stronger effect = lower value 0.58 | locus YDR502C, strain sam2, stronger effect = lower value 0.852 | locus YGL078C, strain dbp3, stronger effect = lower value 0.485 | locus YGL086W, strain mad1, stronger effect = lower value 0.877 | locus YHR079C, strain IRE1 (second series), stronger effect = lower value 0.869 | locus YHR079C, strain IRE1, stronger effect = lower value 0.833 | locus YIL125W, strain kgd1, stronger effect = lower value 0.356 | locus YJL129C, strain trk1, stronger effect = lower value 0.857 | locus YKL009W, strain mrt4, stronger effect = lower value 0.437 | locus YKL068W, stronger effect = lower value 0.923 | locus YKL085W, strain MDH1 (second series), stronger effect = lower value 0.492 | locus YKL085W, strain MDH1, stronger effect = lower value 0.492 | locus YKR001C, strain vps1, stronger effect = lower value 0.644 | locus YLR039C, strain RIC1, stronger effect = lower value 0.469 | locus YLR113W, strain HOG1, stronger effect = lower value 0.752 | locus YLR262C, strain YPT6 (second series), stronger effect = lower value 0.706 | locus YLR262C, strain YPT6, stronger effect = lower value 0.509 | locus YLR268W, strain sec22, stronger effect = lower value 0.845 | locus YLR342W, strain FKS1 (second series), stronger effect = lower value 0.751 | locus YLR418C, strain cdc73, stronger effect = lower value 0.824 | locus YML032C, strain rad52, stronger effect = lower value 0.847 | locus YMR223W, strain ubp8, stronger effect = lower value 0.865 | locus YMR307W, strain GAS1, stronger effect = lower value 0.481 | locus YNL250W, strain rad50, stronger effect = lower value 0.578 | locus YNL271C, strain bni1, stronger effect = lower value 0.452 | locus YNL298W, strain CLA4, stronger effect = lower value 0.202 | locus YNL307C, strain MCK1, stronger effect = lower value 0.649 | locus YNR052C, strain pop2, stronger effect = lower value 0.775 | locus YOL147C, strain pex11, stronger effect = lower value 0.908 | locus YOR144C, strain elg1, stronger effect = lower value 0.907 | locus YOR184W, strain ser1, stronger effect = lower value 0.675 | locus YOR231W, strain MKK1, stronger effect = lower value 0.803 | locus YPL256C, strain CLN2, stronger effect = lower value 0.825 | locus YPR119W, strain clb2, stronger effect = lower value 0.93 | locus YPR141C, strain kar3, stronger effect = lower value 0.817 | locus YPR163C, strain tif3, stronger effect = lower value 0.857 | locus YPR167C, strain met16, stronger effect = lower value 0.914 | strain wtn01, stronger effect = lower value 0.877
0.95 (inactive) and 0.784 (active): locus YHR030C, strain SLT2, stronger effect = lower value
inactive: locus YAL021C, strain ccr4, stronger effect = lower value 0.986 | locus YAL026C, strain drs2, stronger effect = lower value 0.919 | locus YAL030W, strain snc1, stronger effect = lower value 0.981 | locus YBL061C, strain skt5, stronger effect = lower value 0.975 | locus YBR009C, strain hhf1, stronger effect = lower value 0.957 | locus YBR021W, strain FUR4, stronger effect = lower value 0.926 | locus YBR023C, strain chs3, stronger effect = lower value 0.964 | locus YBR171W, strain sec66, stronger effect = lower value 0.948 | locus YBR229C, strain ROT2, stronger effect = lower value 0.939 | locus YBR231C, strain swc5, stronger effect = lower value 0.986 | locus YBR279W, strain paf1, stronger effect = lower value 0.983 | locus YCL011C, strain gbp2, stronger effect = lower value 0.978 | locus YCL016C, strain dcc1, stronger effect = lower value 0.949 | locus YCL061C, strain MRC1, stronger effect = lower value 0.968 | locus YCL069W, strain vba3, stronger effect = lower value 0.987 | locus YCR088W, strain abp1, stronger effect = lower value 0.982 | locus YDL005C, strain med2, stronger effect = lower value 0.982 | locus YDL040C, strain nat1, stronger effect = lower value 0.987 | locus YDL074C, strain BRE1, stronger effect = lower value 0.858 | locus YDL101C, strain DUN1, stronger effect = lower value 0.975 | locus YDL192W, strain arf1, stronger effect = lower value 0.931 | locus YDR001C, strain nth1, stronger effect = lower value 0.973 | locus YDR069C, strain doa4, stronger effect = lower value 0.987 | locus YDR159W, strain sac3, stronger effect = lower value 0.962 | locus YDR195W, strain ref2 1.1 | locus YDR297W, strain sur2, stronger effect = lower value 0.992 | locus YDR334W, strain swr1, stronger effect = lower value 0.99 | locus YDR335W, strain msn5, stronger effect = lower value 0.989 | locus YEL003W, strain gim4, stronger effect = lower value 0.97 | locus YEL037C, strain rad23, stronger effect = lower value 0.979 | locus YEL061C, strain CIN8 (second series), stronger effect = lower value 0.98 | locus YEL061C, strain CIN8, stronger effect = lower value 0.943 | locus YER015W, strain faa2, stronger effect = lower value 1.01 | locus YER016W, strain bim1, stronger effect = lower value 0.976 | locus YER110C, stronger effect = lower value 0.937 | locus YER111C, strain swi4, stronger effect = lower value 0.981 | locus YER155C, strain BEM2 (second series), stronger effect = lower value 1.03 | locus YER155C, strain BEM2, stronger effect = lower value 0.939 | locus YER167W, strain BCK2, stronger effect = lower value 0.959 | locus YFR010W, strain ubp6, stronger effect = lower value 0.991 | locus YGL167C, strain pmr1, stronger effect = lower value 0.963 | locus YGL173C, strain kem1, stronger effect = lower value 0.955 | locus YGL227W, strain vid30, stronger effect = lower value 0.984 | locus YGL240W, strain doc1, stronger effect = lower value 0.999 | locus YGL248W, strain PDE1, stronger effect = lower value 0.914 | locus YGL253W, strain hxk2, stronger effect = lower value 0.975 | locus YGR135W, strain pre9, stronger effect = lower value 0.895 | locus YGR252W, strain gcn5, stronger effect = lower value 0.794 | locus YHR013C, strain ard1, stronger effect = lower value 1.02 | locus YHR027C, strain rpn1, stronger effect = lower value 0.983 | locus YHR094C, strain hxt1, stronger effect = lower value 0.941 | locus YHR129C, strain ARP1, stronger effect = lower value 0.945 | locus YHR142W, strain chs7, stronger effect = lower value 0.957 | locus YHR200W, strain rpn10, stronger effect = lower value 0.924 | locus YIL066C, strain RNR3, stronger effect = lower value 0.936 | locus YIL073C, strain SPO22, stronger effect = lower value 0.891 | locus YIR030C, strain dcg1, stronger effect = lower value 0.931 | locus YJL092W, strain hpr5, stronger effect = lower value 0.979 | locus YJL095W, strain BCK1 (second series), stronger effect = lower value 0.983 | locus YJL115W, strain asf1, stronger effect = lower value 1 | locus YJL134W, strain LCB3, stronger effect = lower value 0.938 | locus YJL154C, strain vps35, stronger effect = lower value 0.994 | locus YJL164C, strain tpk1, stronger effect = lower value 0.979 | locus YJL166W, strain qcr8, stronger effect = lower value 0.975 | locus YJL168C, strain set2, stronger effect = lower value 0.941 | locus YJL187C, strain SWE1 (second series), stronger effect = lower value 0.942 | locus YJL187C, strain SWE1, stronger effect = lower value 0.985 | locus YJR043C, strain POL32, stronger effect = lower value 0.935 | locus YJR066W, strain TOR1, stronger effect = lower value 0.834 | locus YJR075W, strain HOC1, stronger effect = lower value 0.937 | locus YKL160W, strain elf1, stronger effect = lower value 0.968 | locus YKL190W, strain CNB1, stronger effect = lower value 0.962 | locus YKR026C, strain gcn3, stronger effect = lower value 0.976 | locus YKR091W, strain srl3, stronger effect = lower value 0.979 | locus YLL001W, strain dnm1, stronger effect = lower value 0.975 | locus YLL026W, stronger effect = lower value 0.976 | locus YLL041C, strain sdh2, stronger effect = lower value 0.98 | locus YLR027C, strain aat2, stronger effect = lower value 0.969 | locus YLR058C, strain SHM2, stronger effect = lower value 0.956 | locus YLR102C, strain apc9, stronger effect = lower value 0.949 | locus YLR221C, strain rsa3, stronger effect = lower value 0.959 | locus YLR258W, strain gsy2, stronger effect = lower value 0.942 | locus YLR320W, strain mms22, stronger effect = lower value 0.919 | locus YLR330W, strain CHS5, stronger effect = lower value 0.932 | locus YLR342W, strain FKS1, stronger effect = lower value 0.965 | locus YLR357W, strain rsc2, stronger effect = lower value 1.1 | locus YLR370C, strain arc18, stronger effect = lower value 0.948 | locus YLR371W, strain rom2, stronger effect = lower value 0.942 | locus YLR384C, strain iki3, stronger effect = lower value 0.987 | locus YML016C, strain PPZ1, stronger effect = lower value 0.951 | locus YML120C, strain ndi1, stronger effect = lower value 0.942 | locus YML124C, strain tub3, stronger effect = lower value 0.934 | locus YMR058W, strain fet3, stronger effect = lower value 0.963 | locus YMR078C, strain ctf18, stronger effect = lower value 0.918 | locus YMR125W, strain sto1, stronger effect = lower value 1.03 | locus YMR129W, stronger effect = lower value 0.983 | locus YMR205C, strain PFK2, stronger effect = lower value 0.986 | locus YMR231W, strain pep5, stronger effect = lower value 0.964 | locus YNL067W, strain RPL9B, stronger effect = lower value 0.956 | locus YNL071W, strain lat1, stronger effect = lower value 0.945 | locus YNL183C, strain NPR1, stronger effect = lower value 0.843 | locus YNL209W, strain ssb2, stronger effect = lower value 0.99 | locus YNL233W, strain BNI4, stronger effect = lower value 0.935 | locus YNL248C, strain rpa49, stronger effect = lower value 1.02 | locus YNL322C, strain KRE1 (second series), stronger effect = lower value 0.992 | locus YNR049C, strain mso1, stronger effect = lower value 0.982 | locus YOL012C, strain htz1 0.759 | locus YOR001W, strain rrp6, stronger effect = lower value 0.953 | locus YOR061W, strain CKA2, stronger effect = lower value 0.926 | locus YOR069W, strain VPS5, stronger effect = lower value 0.971 | locus YOR070C, strain gyp1, stronger effect = lower value 0.973 | locus YOR080W, strain dia2, stronger effect = lower value 1.01 | locus YOR083W, strain WHI5, stronger effect = lower value 0.982 | locus YOR106W, strain vam3, stronger effect = lower value 0.959 | locus YOR136W, strain idh2, stronger effect = lower value 0.989 | locus YOR265W, strain rbl2, stronger effect = lower value 1 | locus YOR270C, strain vph1, stronger effect = lower value 0.961 | locus YOR290C, strain snf2, stronger effect = lower value 0.906 | locus YOR316C, strain cot1, stronger effect = lower value 0.939 | locus YPL051W, strain arl3, stronger effect = lower value 0.923 | locus YPL055C, strain LGE1, stronger effect = lower value 0.925 | locus YPL078C, strain atp4, stronger effect = lower value 0.975 | locus YPL106C, strain sse1, stronger effect = lower value 1.15 | locus YPL240C, strain hsp82, stronger effect = lower value 0.977 | locus YPL241C, strain CIN2, stronger effect = lower value 0.948
0.819 (inactive) and 0.823 (active): locus YJL095W, strain BCK1, stronger effect = lower value
